In the OligoGym collection one finds sensor-assay potency score (higher = more potent) data, which are given here for 39 sequences.
Note: reference of the scale not given here.

In the first experiment the target is DAGLA. Description: pooled miR-30 sensor sort-seq; sequence = guide strand. The note with it: shRNA.
The sequence TTGTTTTCTAAACTCTAAGAGC gave a sensor-assay potency score (higher = more potent) of -0.925.
The same measure, in the same setting: in the case of TTTGTAGCGGAGCATCTCTTGT it was -1.44; in that of TAGAAGTCCGGATCTTGTCAGC, -0.641; in that of TTTTACAGCAATATTAGTTTGG, 0.015.
On the same count and under the same terms, as for TTGGCAGTGAGGTCGTTGCAGG, the figure is -1.13; as for TTCATCTGAGAGTCTGTCTTGT, 0.509; as for TAGAGGTCTTGGAAGGAGCTGC, 0.223.
On the same count and under the same terms, as for TAGTTCTCCAGCACCTTGTTGA, the figure is -0.467.
In turn, TAAACATGTACAGCACTGCAGG came in with a sensor-assay potency score (higher = more potent) of -1.11.
The sequence TAGCGGAGCATCTCTTGTGAAT gave a sensor-assay potency score (higher = more potent) of -1.2.
As to TTTCTTCTTGTCATGGTCCACC, the sensor-assay potency score (higher = more potent) was -0.657.
For TTTCATCTGAGAGTCTGTCTTG, the sensor-assay potency score (higher = more potent) turned out to be 0.187.

The target in another experiment is DAZ2. The description is as above. The note with it: shRNA.
TGGATAAGCAGAATAAGCCTGA: the sensor-assay potency score (higher = more potent) was -0.294.
Same read-out and setting: in the case of TATACAGGCAACTGATATCCAG it was -0.956; in that of TCGTGATTATCTTCACTTCTTT, -0.86.

Another experiment deals with DCAF4L2. The description is as above. The note with it: shRNA.
Sequence TTTGCAGAGAAGTCACTGCTGA gave a sensor-assay potency score (higher = more potent) of 0.521.
Still for that read-out and setting: as for TTATCTTTGACACTGAGCCCTT, the figure is -0.414.
On the same count and under the same terms, in the case of TAGCTGGTTCTTTCGTAGCATG it was -1.53.
Same read-out and setting: in the case of TAAACATCTCACAAACTGCTGC it was -0.0348; in that of TTTTCTTTTGTCAACTGCCCAT, -0.395; in that of TTGGAGTATCTGCAAGTCCCAC, -0.914.
Sequence TACTGTGTTACACATTTAGTGG gave a sensor-assay potency score (higher = more potent) of -1.02.
Take TCTGACTGTCTTTTTCTGCTTG: the sensor-assay potency score (higher = more potent) came out at 0.906.
The same measure, in the same setting: as for TTCTTCGTTCACATGCACGGGT, the figure is 0.233.
Same read-out and setting: as for TACCTATGAACAGCGACGCTGG, the figure is -0.732.
TTAACTGAAACAACTTTACAGA: the sensor-assay potency score (higher = more potent) is -0.678.
With TGTATCTTCTCTATTGACCTAT, the sensor-assay potency score (higher = more potent) was determined as 0.0322.

The next experiment has as its target DCHS2. The experiment is described as above. As to conditions: shRNA.
TTGAGAACATAAACTGAGGTGC: the sensor-assay potency score (higher = more potent) amounted to 0.162.
Still for that read-out and setting: as for TAGAATAGGTCAATTCTCCATA, the figure is -0.353; as for TAATCTAGAATCGCTTTTGTTG, -0.749; as for TATATCAGTCACCTGTACCTTG, 0.322.
The same measure, in the same setting: in the case of TTTTCTGGAACAATACAGCTGA it was 0.21; in that of TTATAGTAAAGCACTCATCAGT, -0.223.
The same measure, in the same setting: in the case of TGTACCTTGATTACAGTCGTAT it was -0.366; in that of TGAATTATCATTCTCATCCTGT, 0.421.
In turn, ATACTTATTAAACTCAACCATT returned a sensor-assay potency score (higher = more potent) of -1.29.
On the same count and under the same terms, in the case of TGGATTATCATTGACATCCAGC it was -1.15.
On the same count and under the same terms, in the case of TTCATAGTCAAACTGTCGCCGC it was -0.481.
Regarding TAGAAAGAAACAAGTCTCCGGT, the sensor-assay potency score (higher = more potent) stood at 0.782.
